Reference: the supplement of paper PMC9694430
Where a name gives a salt, the structure may show the parent alone.

Tests used:
Assay in all cases: thermal shift delta Tm vs DMSO control; higher = stronger stabilization (binding)
Conditions in all cases: 12.5 µM; protein concentration 2 µM
LOC_OS02G45750-cb003 = system: LOC_OS02G45750-cb003
Procedure, shortened: (§1)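 Compounds dissolved in DMSO were added to purified rice kinase domain constructs, which had been expressed in E. coli, for differential scanning fluorimetry. Each well held 19.5 μl of 2 μM kinase in 100 mM potassium phosphate pH 7.5, 150 mM NaCl, 10% glycerol and 5 × SYPRO Orange. Fluorescence was followed from 25°C to 95°C at a rate of 0.05°C/s. Shifts in Boltzmann-fitted melting temperature are triplicate means relative to DMSO-only protein.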

LOC_OS02G54510-cb004 = system: LOC_OS02G54510-cb004
Procedure, shortened: as §1

LOC_OS03G04050-cb001 = system: LOC_OS03G04050-cb001
Procedure, shortened: as §1

LOC_OS03G12390-cb001 = system: LOC_OS03G12390-cb001
Procedure, shortened: as §1

LOC_OS03G27990-cb004 = system: LOC_OS03G27990-cb004
Procedure, shortened: as §1

LOC_OS03G50450-cb001 = system: LOC_OS03G50450-cb001
Procedure, shortened: as §1

LOC_OS03G50810-cb003 = system: LOC_OS03G50810-cb003
Procedure, shortened: as §1

LOC_OS04G35114-cb001 = system: LOC_OS04G35114-cb001
Procedure, shortened: as §1

LOC_OS04G38480-cb003 = system: T1, LOC_OS04G38480-cb003
T1 sequence (whole entry): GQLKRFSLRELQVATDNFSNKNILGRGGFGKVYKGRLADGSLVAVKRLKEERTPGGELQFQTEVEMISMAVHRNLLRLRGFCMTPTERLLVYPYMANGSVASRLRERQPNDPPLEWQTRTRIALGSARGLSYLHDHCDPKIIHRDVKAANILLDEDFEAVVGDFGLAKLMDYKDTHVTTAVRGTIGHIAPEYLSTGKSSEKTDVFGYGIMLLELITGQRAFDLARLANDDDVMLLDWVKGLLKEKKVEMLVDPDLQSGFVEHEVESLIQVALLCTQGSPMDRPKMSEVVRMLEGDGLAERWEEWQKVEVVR
Procedure, shortened: as §1

LOC_OS04G41100-cb001 = system: T2, LOC_OS04G41100-cb001
T2 sequence (whole entry): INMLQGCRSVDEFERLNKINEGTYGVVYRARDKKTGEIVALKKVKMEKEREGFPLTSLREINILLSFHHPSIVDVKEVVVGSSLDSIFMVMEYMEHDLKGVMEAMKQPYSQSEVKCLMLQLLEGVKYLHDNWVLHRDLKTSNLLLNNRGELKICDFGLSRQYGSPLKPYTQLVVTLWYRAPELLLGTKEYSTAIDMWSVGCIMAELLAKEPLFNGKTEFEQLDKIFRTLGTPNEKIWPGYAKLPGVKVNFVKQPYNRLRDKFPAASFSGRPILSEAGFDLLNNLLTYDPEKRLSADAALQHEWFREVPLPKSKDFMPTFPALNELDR
Procedure, shortened: as §1

| Compound | thermal shift delta Tm (LOC_OS02G45750-cb003) [°C] | thermal shift delta Tm (LOC_OS02G54510-cb004) [°C] | thermal shift delta Tm (LOC_OS03G04050-cb001) [°C] | thermal shift delta Tm (LOC_OS03G12390-cb001) [°C] | thermal shift delta Tm (LOC_OS03G27990-cb004) [°C] | thermal shift delta Tm (LOC_OS03G50450-cb001) [°C] | thermal shift delta Tm (LOC_OS03G50810-cb003) [°C] | thermal shift delta Tm (LOC_OS04G35114-cb001) [°C] | thermal shift delta Tm (LOC_OS04G38480-cb003) [°C] | thermal shift delta Tm (LOC_OS04G41100-cb001) [°C] |
| --- | --- | --- | --- | --- | --- | --- | --- | --- | --- | --- |
| CC(C)(C)NC(=O)c1cncn1C1CCN(c2ccc(-c3nnc(C(F)(F)F)o3)cn2)CC1 | 0.9 | 0.27 | 0.48 | -0.08 | 0.32 | 0.7 | 0.36 | -0.3 | 1.43 | 0.3 |
| Cc1ccc(S(=O)(=O)/C=C/C#N)cc1 | -0.28 | 1.4 | 0.67 | -0.03 | -0.15 | 0.08 | -1.25 | 0.08 | 0.47 | -0.67 |
| Cc1cc(Nc2cc(N3CCN(C)CC3)nc(Sc3ccc(NC(=O)C4CC4)cc3)n2)n[nH]1 [Tozasertib (VX-680, MK-0457)] | 6.99 | 1.33 | 0.64 | 1.35 | 0.54 | 3.08 | 4.7 | 8.53 | 2.62 | 2.03 |
| CNC(=O)c1cc(Oc2ccc(NC(=O)Nc3cc(C(C)(C)C)nn3-c3ccc4ncccc4c3)c(F)c2)ccn1 [Rebastinib (DCC-2036)] | 12.3 | 6.64 | 0.59 | 5.55 | 0.52 | 0.33 | 5.06 | 0.84 | 2.8 | 5.27 |
| COc1cc(-c2cc(-c3ccc(N4CCNCC4)cc3)cnc2C)cc(OC)c1OC | 2.4 | 0.19 | 0.41 | -0.01 | 0.29 | 0.65 | 0.51 | 2.27 | 1.94 | 0.29 |
| CCn1c(=O)c(-c2ccc(Cl)cc2Cl)cc2cnc(Nc3ccc(N4CCNCC4)c(F)c3)nc21 | 10.1 | 8.42 | -0.88 | 4.85 | 10.7 | 0.54 | 6.99 | 11 | 3.17 | 2.82 |
| c1nc2c(NC3CCCCC3)nc(Nc3ccc(N4CCOCC4)cc3)nc2[nH]1 [Reversine] | 8.28 | 4.92 | 0.32 | 9.58 | 5.33 | 9.57 | 5.17 | 6.36 | 3.21 | 0.65 |
| C[C@@H](Oc1ccc2[nH]nc(/C=C/c3cnn(CCO)c3)c2c1)c1c(Cl)cncc1Cl | 13.1 | 7.93 | 0.05 | 10.5 | 9.48 | 6.65 | 6.58 | 12.3 | 5.56 | 1.48 |
| CCn1c(C(=O)N(C2CC2)C2CC2)cc2c3c(ncn3C)c(Nc3cc(C)n(C)n3)nc21 | 1.23 | 0.33 | 0.44 | 1.55 | 0.13 | 0.66 | 1.38 | 2.5 | 1.2 | 0.58 |
| COc1ccc(/C=C/C(=O)C2(C(=O)/C=C/c3ccc(OC)c(OC)c3)CCCCC2)cc1OC | 1.45 | 0.31 | 0.85 | -0.65 | 0.61 | 0.8 | -0.01 | 0.96 | 0.14 | 0.5 |
| C[C@H](Nc1ncnc2nc[nH]c12)c1cc2cccc(Cl)c2c(=O)n1-c1ccccc1 [Duvelisib (IPI-145, INK1197)] | -1.36 | 2.02 | -0.19 | -0.34 | -0.31 | 0.38 | 0.72 | -1.37 | 0.01 | 0.58 |
| C=CC(=O)N1CCN(CCCn2c(=O)c(-c3c(Cl)c(OC)cc(OC)c3Cl)cc3cnc(NC)nc32)CC1 | 1.93 | 0.21 | 0.58 | -0.09 | 0.48 | 0.92 | 0.26 | -0.04 | 0.5 | 0.38 |
| Cc1cn(-c2cc(NC(=O)c3ccc(C)c(Nc4nccc(-c5cnccn5)n4)c3)cc(C(F)(F)F)c2)cn1 [Radotinib] | 0.73 | 1.99 | 0.36 | 0.26 | 0.23 | -0.11 | 0.14 | 0.13 | 1.4 | 0.41 |
| Cc1c(NC(=O)c2ccc(C(C)(C)C)cc2)cccc1-c1cn(C)c(=O)c(Nc2ccc(C(=O)N3CCOCC3)cc2)n1 | 1.07 | 0.28 | 0.82 | 1.85 | 0.51 | 0.69 | 0.7 | 0.72 | 0.87 | 0.43 |
| C[C@H](NC(=O)c1c(N)nn2cccnc12)c1cc2cccc(C#Cc3cnn(C)c3)c2c(=O)n1-c1ccccc1 | 1.18 | 0.33 | 0.47 | -0.11 | 0.46 | 0.63 | 0.32 | 0.21 | 1.13 | 0.04 |
| COc1ccc(F)c(F)c1C(=O)c1cnc(NC2CCN(S(C)(=O)=O)CC2)nc1N | 1.63 | -0.08 | 0.26 | -0.05 | 0.19 | 0.18 | 0.05 | 0.62 | 1.07 | 0.79 |
| COc1cc2nccc(Oc3ccc(NC(=O)NC4CC4)c(Cl)c3)c2cc1C(N)=O [Lenvatinib (E7080)] | 0.65 | 0.49 | 0.79 | -0.1 | 0.31 | 0.39 | 0.26 | 1.09 | 0.48 | 0.18 |
| Cc1cc(O)c(-c2ccc([C@@H](C)CN)cc2)c2c1[nH]c(=O)c1sccc12 [OTS514 hydrochloride] | 0.87 | 1.1 | 0.44 | 0.55 | 0.52 | 0.04 | 0.85 | 1.39 | 1.65 | 3.58 |
| O=c1sn(-c2cccc3ccccc23)c(=O)n1Cc1ccccc1 [Tideglusib] | 0 | 0.35 | 0.13 | -1.57 | 0.89 | 0.32 | -0.5 | 2.38 | 0.78 | 0.34 |
| CCn1c(-c2nonc2N)nc2cnc(Oc3cccc(NC(=O)c4ccc(OCCN5CCOCC5)cc4)c3)cc21 | -0.36 | 0.27 | 0.38 | 0.99 | 0.4 | -0.03 | 0.42 | 0.1 | 2.03 | 0.94 |
| Clc1ccc(C2(c3ccc(-c4cn[nH]c4)cc3)CCNCC2)cc1 | -0.2 | 0.04 | 0.31 | 0.47 | 0.05 | 0.32 | 0.32 | 0.57 | 0.33 | 0.38 |
